# RecA splice inh = Mtb RecA intein splicing inhibitors, primary screen, biochemical, fluorescence, HTS; 0.75% of 290,000 active; cell-free RecA intein splicing; inhibition, % (concentration not given with the values); AID 2221, 2009; Protein RecA (Mycobacterium tuberculosis (strain ATCC 25618 / H37Rv)), P9WHJ3; in the data active means inhibition above about 30%
# Target sequence (P9WHJ3 whole entry, looked up, canonical isoform): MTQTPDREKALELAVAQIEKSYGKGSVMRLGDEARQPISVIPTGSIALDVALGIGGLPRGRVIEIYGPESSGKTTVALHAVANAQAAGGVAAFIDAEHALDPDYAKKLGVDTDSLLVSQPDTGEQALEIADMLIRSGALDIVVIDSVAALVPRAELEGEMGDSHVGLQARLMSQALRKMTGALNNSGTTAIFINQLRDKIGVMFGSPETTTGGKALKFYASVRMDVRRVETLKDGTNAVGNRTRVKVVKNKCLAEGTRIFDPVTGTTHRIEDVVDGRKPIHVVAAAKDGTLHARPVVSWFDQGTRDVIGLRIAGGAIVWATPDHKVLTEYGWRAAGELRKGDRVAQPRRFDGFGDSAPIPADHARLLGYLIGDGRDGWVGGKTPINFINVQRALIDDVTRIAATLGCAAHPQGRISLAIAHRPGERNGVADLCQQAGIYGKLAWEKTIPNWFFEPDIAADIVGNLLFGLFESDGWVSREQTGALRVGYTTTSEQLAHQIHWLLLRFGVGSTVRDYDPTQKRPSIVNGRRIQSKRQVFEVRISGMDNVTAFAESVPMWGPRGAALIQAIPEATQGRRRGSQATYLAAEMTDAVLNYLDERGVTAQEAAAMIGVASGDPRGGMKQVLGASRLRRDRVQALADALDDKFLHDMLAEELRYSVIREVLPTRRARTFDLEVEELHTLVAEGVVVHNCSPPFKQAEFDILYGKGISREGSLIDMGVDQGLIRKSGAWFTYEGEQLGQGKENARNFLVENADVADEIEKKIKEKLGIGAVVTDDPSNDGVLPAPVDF
# CCHFV vOTU inh = CCHFV vOTU protease inhibitors, primary screen, biochemical, Pep-AMC substrate, fluorescence. Crimean-Congo hemorrhagic fever virus L polyprotein viral ovarian tumor (vOTU) protease …. inhibition, % at 11.5 µM. 0.55% of 370,000 active. AID 651958, 2012
# Mtb betalactam = beta-lactam sensitization of Mtb H37Rv, H37Rv; M. tuberculosis H37Rv growth with meropenem, percent inhibition; inhibition, % at 25 µM; 0.27% of 330,000 active; AID 434955, 2010; call rule not given here;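 further: growth measured after seven days incubation then overnight dye step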
# FBA Mtb inh = Mtb FBA enzyme inhibitors, primary screen, biochemical, fluorescence, strain H37Rv. 2.3% of 360,000 active. purified M. tuberculosis FBA, fluorescence read-out. AID 588726, 2011. Fructose-bisphosphate aldolase (Mycobacterium tuberculosis (strain ATCC 25618 / H37Rv)), …. inhibition, % at 1 µM; in the data active means inhibition above about 27%
# GDH-TPI inh = GDH-TPI coupling enzyme inhibitors, primary screen, artefact control for M. tuberculosis FBA inhibitor project, biochemical, absorbance, full deck | AID 588335, 2011 | 1.2% of 360,000 active | GDH-TPI coupled enzyme counterscreen, NADH absorbance | inhibition, % at 4.8 µM
# Numbers stand for hits; – = inactive; · = no result shown; + = active, no number. Compounds with a hit are over-represented: about 4.2% of the library has one in this group of screens. Unless noted, no stated cut-off is given here; in the data, active means inhibition above about 30%; inactive means the rest.
SMILES,RecA splice inh,CCHFV vOTU inh,Mtb betalactam,FBA Mtb inh,GDH-TPI inh
CC(C)(C)NC(=O)CSc1nc(N)cc(=O)[nH]1,–,–,–,–,–
Cc1ccc(CNC[C@@]23CO[C@H](c4ccc(Cl)cc4)N2[C@@H](c2ccc(Cl)cc2)SC3)o1,·,–,·,·,·
CC(C)COc1ccc(CSCCNC(=S)Nc2ccccc2)cc1,–,–,–,74.0,–
O=C(/C=C/c1cccs1)Nc1scc(-c2ccccc2)c1C(=O)O,47,–,·,–,–
CCCN(CCC)CCNC(=O)CCC(=O)Nc1ccc2nc(N3CCN(C)CC3)cc(C)c2c1,–,–,–,+,–
O=C(NCCCN1CCOCC1)c1ccc(Cl)s1,–,–,–,–,–
COc1ccc(OC)c(/C=C(\NC(=O)c2ccccc2)C(=O)N/N=C/c2ccc(C)s2)c1,–,–,–,–,49.4
O=C(O)c1ccc(N/N=C/c2cn(Cc3ccccc3F)c3ccccc23)cc1,–,–,–,–,42
C=CCN(CC=C)c1nc2ccccc2nc1C(C#N)C(=O)OCCOC (configuration not stated),–,–,–,57,–
COc1ccc(CNC(=O)CCNS(=O)(=O)c2ccc3[nH]c(=O)oc3c2)cc1,·,–,·,·,·
CC(COc1cccc(OC(F)(F)F)c1)CN1CCC(C(O)(c2ccccc2)c2ccccc2)CC1 (configuration not stated),·,–,·,·,·
Cc1ccc(N/N=C(\C#N)C(N)=S)c(C)c1,–,–,–,–,–
O=S(=O)(c1ccc(Cl)cc1)N1CN(CC2CCCO2)c2nc3ccccc3nc21 (configuration not stated),–,–,–,–,–
FC(F)(F)c1cccc(Cn2ccc3ccc(-c4ccc5ccn(Cc6cccc(C(F)(F)F)c6)c5c4)cc32)c1,·,–,·,·,·
Cc1ccc(NC(=O)/C(C#N)=N/Nc2ccc(C(=O)O)cc2)c(C)c1,–,–,–,–,58
Cc1c(OCc2nn[nH]n2)ccc2c3c(c(=O)oc12)CCCC3,–,–,–,124.4,–
COCCCN1C(=O)[C@H](CC(=O)N2CCCC2)[C@]2(C(=O)OC)CCCCC=C12,·,–,·,·,·
Cc1cc(=O)oc2cc(OC(=O)c3cncc(Br)c3)ccc12,–,–,–,+,–
Cc1ccc(C(=O)OCC(=O)NC2CCCc3ccccc32)o1 (configuration not stated),·,–,–,–,–
Cn1c(C(=O)N2COCC2(C)C)cc2c(=O)n3ccccc3nc21,–,–,–,+,–
COC(=O)[C@]12C[C@H](CC(=O)N3CCOCC3)C(=O)N(Cc3cccc4ccccc34)C1=C[C@H](C(C)(C)C)O[C@@H]2C,·,–,·,·,·
Cc1cccc(C(=O)Nc2nc3ncccn3c2-c2ccc(C(F)(F)F)cc2)c1,·,–,·,·,·
Cc1cc(=O)oc2c3c(cc(OCC(=O)Nc4cccnc4)c12)OC(C)(C)CC3,–,–,–,–,–
CC(C)n1nnnc1C1c2ccccc2OCC(=O)N1Cc1cccc(C(F)(F)F)c1 (configuration not stated),·,–,·,·,·
Cc1cc2nc(Sc3c([N+](=O)[O-])nc(C)n3Cc3ccccc3)[nH]c2cc1C,46,–,–,–,–
SMILES,RecA splice inh,CCHFV vOTU inh,Mtb betalactam,FBA Mtb inh,GDH-TPI inh
Cc1c(CCC(C)C)c(=O)n2c([nH]c3ccccc32)c1C#N,–,·,–,–,–
COc1cc(-c2nnc(-c3cccs3)o2)cc(OC)c1OC,–,–,–,–,–
Cc1ccccc1-n1nc2c(c1NC(=O)/C=C\c1ccc3c(c1)OCO3)CSC2,–,–,–,–,32
CN(C)c1ccc(C(=O)N=c2sccn2C)cc1[N+](=O)[O-],–,–,–,–,38
CCc1nc2sc3ccccc3c(=O)c2c(=O)n1Cc1ccc(OC)cc1,·,–,–,–,33.8
CCCC(=O)N1CCC[C@]2(CC[C@@H](CCC#N)O2)C1,·,–,·,·,·
O=C(CSc1nnc(-c2ccccn2)n1-c1ccccc1)c1ccc(F)cc1,·,–,·,·,·
Cc1cc(C(=O)N/N=C/C=C/c2ccc([N+](=O)[O-])cc2)n[nH]1,–,–,–,–,41
Cc1ccccc1NC(=O)CSc1nnc(-c2cc(-c3ccccc3)n[nH]2)n1N,·,–,·,·,·
COc1ccccc1NS(=O)(=O)c1cccc(C(=O)N/N=C/c2ccccc2OCC(=O)O)c1,–,–,–,–,–
Cc1ccc(Nc2nc(N)c(C#N)c(CC#N)c2C#N)cc1,–,–,–,–,38
CC(=O)C1=C(O)C(=CC=Cc2ccccc2)OC1=O,·,–,·,–,31
COc1ccccc1-c1nc(C(=O)NCC2CCCO2)cc2c1[nH]c1ccccc12 (configuration not stated),–,·,–,–,–
O=C(N[C@@H](Cc1cccnc1)C(=O)N1CCC[C@H]1C(=O)NCCc1ccccc1Cl)c1ccco1,·,–,·,·,·
COc1ccc2nc(/C=N/NC(=O)CCNC(=O)OC(C)(C)C)ccc2c1,–,–,–,69,52
C[C@H]1COc2cc(F)ccc2S(=O)(=O)N1C,·,–,·,·,·
COCCC(=O)N1CCCC(C(=O)c2ccc3c4c(cccc24)CC3)C1 (configuration not stated),–,–,–,–,–
C=CCN1C(=O)[C@@H](CC(=O)N2CCCC2)[C@]2(C(=O)OCC)CCCCC/C=C/12,·,–,·,·,·
COC(=O)C(C(=O)OC)C1OC23CN(S(=O)(=O)c4ccc(C)cc4)C=CC2(C)C3c2ccccc21 (configuration not stated),·,–,·,·,·
Cc1ccccc1C(=O)N/C(=C/c1ccc(-c2cccnc2Cl)o1)C(=O)NCCCN1CCN(C)CC1,–,–,–,–,39
C#CCN(C1CC1)S(=O)(=O)c1ccccc1Br,·,–,·,·,·
O=S1(=O)c2ccc(N3CC[C@H](O)C3)cc2O[C@@H]2CCN1C2,·,–,·,·,·
CN(Cc1ccccc1F)C(=O)C1C2C=CC3(CN(Cc4ccccc4)C(=O)C13)O2 (configuration not stated),·,–,·,·,·
C/C(=N\NC(=O)CC#N)c1cc2ccc(O)cc2oc1=O,–,–,–,+,–
O=C(Nc1cccc(-c2cn3cccnc3n2)c1)c1cccs1,–,–,–,170,–
SMILES,RecA splice inh,CCHFV vOTU inh,Mtb betalactam,FBA Mtb inh,GDH-TPI inh
O=C1C2=C(NC(=S)NC2c2ccc(Cl)cc2)NC(c2ccc(Cl)cc2)N1c1ccc(Cl)cc1 (configuration not stated),37,–,–,–,–
CC(=O)Nc1ccc(NC(=O)COc2cc(C)cc3oc(=O)cc(C)c23)cc1,–,–,–,–,–
Cn1c(NC(=O)/C=C/c2ccco2)cc(=O)n(C)c1=O,–,–,–,–,31
COC(=O)[C@]12C[C@H](CC(=O)NCc3ccc(OC)c(OC)c3)C(=O)N(Cc3ccco3)C1=C[C@H](C(C)(C)C)O[C@@H]2C,·,–,·,·,·
O=C(Nc1ccc(Cl)cc1)OC[C@@H]1CSCCS(=O)(=O)N1,·,–,·,·,·
Cc1cc(N/N=C/c2ccccc2O)nc(N2CCOCC2)n1,–,–,–,–,64
NC(=O)c1sc2nc(-c3ccccc3)ccc2c1N,·,–,–,–,–
Cn1nc(C(C)(C)C)cc1C(=O)Nc1nc2c(s1)C(=O)CC(C)(C)C2,–,–,–,–,40

# Screening results as filed in PubChem BioAssay.
